Most compounds without a hit are left out; they make up all but 10% or so of the library.
12-hLO inh: qHTS Assay for Inhibitors of 12-hLO (12-human lipoxygenase); AID 1452, 2008; 150,000 compounds, 0.12% hits; purified 12-hLO, xylenol orange hydroperoxide absorbance; Potency, µM (titrated, usually from 57.1 µM), usual class: inhibitors; Polyunsaturated fatty acid lipoxygenase ALOX12 (Homo sapiens), P18054; active means well fitted inhibition curve with a large enough effect; inconclusive means small, poorly fitted or top-dose-only effect; further: nearly all actives have a fitted effect of over 55% in size
Target sequence (P18054 whole entry, looked up): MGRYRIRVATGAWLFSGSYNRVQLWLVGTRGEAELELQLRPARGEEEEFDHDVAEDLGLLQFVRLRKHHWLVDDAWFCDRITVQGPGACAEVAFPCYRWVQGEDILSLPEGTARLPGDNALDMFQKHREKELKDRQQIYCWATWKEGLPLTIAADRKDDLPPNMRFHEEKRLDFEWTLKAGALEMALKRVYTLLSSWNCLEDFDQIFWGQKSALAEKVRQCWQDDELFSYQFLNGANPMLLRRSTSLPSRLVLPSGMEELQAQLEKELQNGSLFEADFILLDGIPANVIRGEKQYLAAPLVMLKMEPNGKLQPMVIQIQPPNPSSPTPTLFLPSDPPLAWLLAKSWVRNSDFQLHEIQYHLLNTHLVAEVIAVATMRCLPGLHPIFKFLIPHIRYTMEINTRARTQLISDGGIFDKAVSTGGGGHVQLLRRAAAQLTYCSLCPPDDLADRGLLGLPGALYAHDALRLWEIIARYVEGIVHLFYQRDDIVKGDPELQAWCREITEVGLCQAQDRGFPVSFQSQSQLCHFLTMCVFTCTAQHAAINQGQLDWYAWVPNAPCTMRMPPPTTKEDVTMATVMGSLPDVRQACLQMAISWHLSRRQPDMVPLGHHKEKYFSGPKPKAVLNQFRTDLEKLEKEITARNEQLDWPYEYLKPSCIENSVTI
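Lipoxygenase turnover measured by absorbance at 573 and 405 nm after Fe-XO development. Human 12hLO 150 nM, arachidonate 40 uM, pH 7.0 Hepes buffer with detergent; 15 min compound preincubation, 30 min reaction.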
ALDH1A1 inh: qHTS Assay for Inhibitors of Aldehyde Dehydrogenase 1 (ALDH1A1). AID 1030, 2008. 220,000 compounds, 7.3% hits. Potency, µM (top dose mostly 75.3 µM), most hits filed as inhibitors. Aldehyde dehydrogenase 1A1 (Homo sapiens), P00352. Purified ALDH1A1, NADH fluorescence, propionaldehyde substrate
Lamin A splicing: qHTS Assay for Modulators of Lamin A Splicing; HeLa LMNA splicing GFP/RFP minigene ratio, 48 h; Potency, µM (highest dose often 46.1 µM), actives largely listed as inhibitors; 200,000 compounds, 0.01% hits; active means well fitted inhibition curve with a large enough effect in the signal ratio, with a control signal flat, not every such curve was filed as active; inconclusive means small, poorly fitted or top-dose-only effect, or effect the other way, or a change in a side signal; the % refers to the signal ratio
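S3 HeLa cells stably expressing lamin A-EGFP splicing minigene plus DsRed2, 600 cells/well, 48 h compound exposure at 37C. Laser-scanning cytometry; analysed as GFP (500-530 nm)/RFP (575-640 nm) total intensity ratio; 0.5% DMSO vehicle.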
HPGD block: qHTS Assay for Inhibitors of HPGD (15-Hydroxyprostaglandin Dehydrogenase). purified HPGD, NADH fluorescence kinetic, PGE2 substrate. Potency, µM, most hits filed as inhibitors. 150,000 compounds, 4.3% hits. AID 894, 2007
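20 nM HPGD preincubated 15 min at room temperature with compound in 50 mM Tris-HCl pH 8, 0.01% Tween 20. Started with 1 mM NAD+ and 30 uM prostaglandin E2; NADH fluorescence (360/450 nm) read 5 times over 30-s intervals, last minus first.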
PNC inhibitor: High Content Assay for Compounds that inhibit the Assembly of the Perinucleolar Compartment. PC3M PTB-GFP, PNC prevalence imaging, 16 h; stronger effect = lower value. activity change (PNC), negative = inhibition, % at 10 µM. 140,000 compounds, 3.1% hits. AID 2417, 2010;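 active means readout at or below -70, meaning at least 70% loss of cells showing the perinucleolar compartment, a nuclear body marking cancer cells; inconclusive means readout between -30 and a set limit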
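Read-out is percentage of cells bearing a perinucleolar compartment, from automated 20x imaging of fixed, Hoechst-stained PC3M PTB-GFP cells. Cells were seeded 4 h, then exposed 16 h to compound (23 nl of library stock) in duplicate plates.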
Numbers stand for hits; 0 = inactive; ? = inconclusive; - = not tested or not shown; [ ] = dose if it differs, or a comment. Unless noted, the call rests on the fitted dose curve; in most records, active means well fitted inhibition curve with a large enough effect (not every such curve was filed as active); inconclusive means small, poorly fitted or top-dose-only effect, or another doubt; inactive means no such curve, though single readings can be large or run the other way.

SMILES	12-hLO inh	ALDH1A1 inh	Lamin A splicing	HPGD block	PNC inhibitor
Cc1ccc(SCC(=O)NCCN2C(=O)CSC2=O)cc1C	0	0	0	0	0
CCCN1C(=O)C(O)(CC(=O)c2ccc3c(c2)OCCO3)c2ccccc21 (centres undefined)	0	7.1µM	0	0	?
CCOc1ccc(CNC(=O)c2ccc(Sc3ccc(C)cc3)c(N)c2)cc1OC	-	-	0	-	-
Cc1ccccc1-n1c(-c2ccncc2)n[nH]c1=S	0	16µM	0	?	?
Cc1ccc(OCC(=O)OCc2cc(=O)n3ccsc3n2)cc1C	-	-	0	-	-
CN(C)S(=O)(=O)c1ccc(C(=O)NCc2nnc(SCC(=O)Nc3ccc(F)cc3)n2-c2ccc(F)cc2)cc1	0	7.1µM	0	0	0
Cc1ccc(C(=O)N/N=C\C=C\c2ccccc2[N+](=O)[O-])cn1	-	7.94µM	?	-	-
C[C@@H]1Nc2ccc(Cl)cc2S(=O)(=O)N1	0	?	-	?	-
CC1=NN(c2ccccc2)C(=O)C1	0	10µM	0	0	0
CN(C)c1nc2c(Br)c(Br)c(Br)c(Br)c2[nH]1	0	0	?	0	-
COc1ccccc1NC(=O)C1=C(C)Nc2nnnn2C1c1ccccn1 (centres undefined)	0	12.6µM	?	0	0
CCCC(=O)Nc1ccc(Cl)c(NC(=O)c2cccc(OC)c2)c1	-	2.8µM	-	-	-
CCCC(=O)c1ccc2c(c1)OCCO2	0	0	0	28.2µM	0
COc1ccc(N(CC(=O)Nc2ccc(C)cn2)S(=O)(=O)c2c(C)noc2C)cc1	0	0	0[0.0737 µM]	0	-80
NS(=O)(=O)c1ccc(CNS(=O)(=O)c2ccc(Cl)nc2)cc1	-	22µM	-	-	-
CN(C)c1nc(Oc2ccc(C(=O)OCC(=O)Nc3ccccc3)cc2)nc(N(C)C)n1	0	0	0	0	0
Cc1ccccc1C(=O)NCc1nnc(SCC(=O)N2c3ccccc3Sc3ccccc32)n1C	0	25µM	0	0	0
CN(C)c1ccc(C(=S)N2CCN(C(=S)Nc3ccccc3)CC2)cc1	-	?	0	-	-
COC(=O)C1(C(=O)OC)C/C=C\Cc2ccccc2[C@@H]1C[N+](=O)[O-]	0	0	-	0	-
CCN(Cc1ccncc1)Cc1cn[nH]c1-c1ccc(OC)cc1F	-	14.1µM	-	-	-
Cc1ccc2c(c1)CCCN2C(=O)c1c(C)noc1C	0	0	0	0	?
O=c1c2cn[nH]c2[nH]c(=S)n1-c1ccccc1	0	?	0	28µM	?
CCOC(=O)c1c(CN2CCOCC2)n(-c2ccccc2)c2cc(Br)c(OC)cc12	0	?	?	0	-92
Cn1ncc2c(NCc3ccccc3)ncnc21	0	0	0	0	0
COc1ccccc1C(=O)NC1CCCCCCC1	0	0	0	0	0
SMILES	12-hLO inh	ALDH1A1 inh	Lamin A splicing	HPGD block	PNC inhibitor
CO[C@@H]1COC(=O)[C@@H](CCSC)NC(=O)C/C=C\[C@@H](C)COC(=O)[C@H](C)NC(=O)C/C=C\[C@H]1C	-	0[13.5 µM]	-	-	-
Cc1ccc(OCC(=O)NC(=S)Nc2cccc(NC(=O)c3ccccc3Cl)c2)cc1	0	13µM	0	0	0
CCOc1ccc(CC(=O)Nc2sc(Cc3ccccc3)c(C)c2C(N)=O)cc1OCC	0	?	0	0	0
CC1=NNC(=O)/C1=C\c1cn(-c2ccccc2)nc1-c1ccccc1	-	0	-	-	-
O=C(NCc1ccccc1)c1cnc(N2CCCCC2)c2ccccc12	-	-	0	-	-
Cc1nc(N2CCCC2)c2c(C(=O)N3CCN(c4cc(Cl)ccc4C)CC3)c(C)oc2n1	-	-	0	-	-
O=C1c2ccccc2C(=O)N1c1ccc(Cc2ccc(N3C(=O)c4ccccc4C3=O)cc2)cc1	0[11.4 µM]	0[13.5 µM]	-	0	-
CCC(=O)OCC(=O)[C@@]1(OC(=O)CC)[C@H](C)C[C@@H]2[C@H]3CCC4=CC(=O)C=C[C@]4(C)[C@]3(Cl)[C@@H](O)C[C@@]21C	0	0	0	0	-
COc1ccc(NC(=O)CSc2ccc(-c3ccccn3)nn2)cc1OC	0	14µM	0	0	0
Cc1ccc(Nc2nc(-c3sc(NC(=O)c4cccc(Cl)c4)nc3C)cs2)cc1	0	16µM	?	0	0
Cc1noc(C)c1C(=O)N1CCC2(CCN(Cc3nccs3)CC2)CC1	0	0	-	0	-
C1CNCCNCCCNCCNC1	0	0	0	0	-114.6
NCCSCCc1ccccc1	0[11.4 µM]	0[13.5 µM]	-	0	-
c1ccc(-c2cnn3c(-c4ccccc4)c(-c4ccccc4)nc3n2)cc1	0	0	0	20µM	0
COC(=O)CC[C@@H](C)C1CC[C@H]2[C@H]3CC[C@H]4C[C@@H]5CCC4(C)[C@@]3(O5)[C@@H](Br)[C@@H](Br)[C@@]12C (some centres undefined)	-	0[13.5 µM]	-	0	-
Cc1[nH]n(-c2ccccc2)c(=S)c1C=Nc1cccc([N+](=O)[O-])c1	31.6µM	5.62µM	0	8.91µM	0
CCOc1cccc(CC(=O)N2CCc3c([nH]c4ccccc34)C2c2ccc(C)cc2)c1OCC (centres undefined)	-	-	0	-	-
CN1CCN(c2ncc3nc(-c4ccc(Cl)cc4)c(=O)n(Cc4cccs4)c3n2)CC1	-	0	0	-	-
Cc1cccc(N(C(=O)Cn2nnc3ccccc32)C(C(=O)NC(C)(C)C)c2ccsc2)c1 (centres undefined)	0	0	0	0	-94
Cc1ccc(SCCNC(=O)c2cccc([N+](=O)[O-])c2C)cc1	0	?	0	25µM	0
Cn1c(-c2ccccc2)cnc1SCC(=O)N1CCCc2ccccc21	0	10µM	0	0	?
Cc1cnc(CNc2cc(-c3ccc(N(C)C)cc3)ncn2)cn1	-	?	0	-	-
CC1C(=O)N2CCCc3cc(S(=O)(=O)N4CCC(C(N)=O)CC4)cc1c32 (centres undefined)	-	-	0	-	-
COc1cc(CNn2nnnc2N)cc(Br)c1OCc1c(Cl)cccc1Cl	0	0	?	16µM	0
CCOC(=O)CSc1nc2c(c(=O)[nH]c(=O)n2C)n1C/C=C(/C)Cl	0	18µM	0	20µM	0
SMILES	12-hLO inh	ALDH1A1 inh	Lamin A splicing	HPGD block	PNC inhibitor
Cc1ccc(-c2csc(NC(=O)c3cccc(N4C(=O)CCC4=O)c3)n2)o1	0	3.5µM	0	?	0
COc1ccccc1N1C(=O)S/C(=C\c2cc(C)n(C)c2C)C1=O	-	14µM	0	-	-
N#CC1=C(N)N2C(=C(C#N)C13CCCCC3)SC1CCCCC12O (centres undefined)	0	0.71µM	?	0	?
Cc1n[nH]c(=S)n1/N=C/c1cccc(OCc2ccccc2)c1	-	0	-	-	-
COCCNC(=O)C1=C(N)C(C(=O)Nc2ccc(C)c(S(=O)(=O)N3CCCCC3)c2)SC1=Nc1ccc(C)cc1C (centres undefined)	0	0.79µM	?	?	0
CC(CCc1ccccc1)NC(=O)/C=C/c1ccccc1 (centres undefined)	0	11.2µM	0	0	0
